# According to PubChem BioAssay:
# Calls of active or inactive are those of the source.
# Key:
# [1] = test system: PRMT1 (protein arginine N-methyltransferase 1); test: PRMT1 binders on small-molecule microarrays, primary screen, biochemical, small-molecule microarray, 635 nm fluorescence (AID 1088); conditions: small-molecule microarray binding, higher = more signal;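 further: binding of Prmt1 protein to compounds spotted on small-molecule microarray slides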
# [2] = yeast growth modulation, basal conditions, primary screen, YJM789 clinical isolate, OD600, 24 h (AID 1089);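 further: growth of clinical yeast isolate S. cerevisiae YJM 789 seeded 1000 cells per well; test concentration not given here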; conditions: S. cerevisiae YJM789 growth, higher = more signal, called active from +8 up or from −8 down
# [3] = fission yeast growth modulation, primary screen, strain 972, OD600, 24 h, no modulator (AID 1090);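 further: basal condition with compound alone and no growth modifier present; test concentration not given here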; conditions: S. pombe 972 growth, higher = more signal, called active from +8 up or from −8 down
# [4] = S. cerevisiae growth modulation with rapamycin, primary screen, strain BY4716, OD600, 96 h (AID 1091); conditions: higher = more signal, called active from +8 up or from −8 down; further: test concentration not given here
# [5] = molecular target: Torsin-1A-interacting protein 2 (Homo sapiens) (UniProt Q8NFQ8); test: LULL1 binders on small-molecule microarray, primary screen, cell lysate, human LULL1 lysate, 635/667 nm fluorescence (AID 1092); conditions: hLULL1 lysate binding, 635 nm fluorescence, higher = more signal;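 further: probe is lysate of COS7 cells overexpressing human LULL1; score merges per-feature 667 nm fluorescence with signal-to-noise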
# [6] = E. coli growth modulation, two-sided OD650, primary screen, E. coli filamentation project, strain DRC41, 24 h (AID 1093); conditions: OD650, 24 h, higher = more signal, called active from +8 up or from −8 down;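 further: MC1000 strain lacking acrAB efflux and sulA so SOS filamentation is blocked; test concentration not given here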
# [7] = small-molecule microarray binders of probe aLefty2, primary screen, biochemical, biotinylated probe, 635/667 nm fluorescence (AID 1094); conditions: higher = more signal;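 further: score merges spot fluorescence near 667 nm with spot signal-to-noise ratio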
# [8] = test system: Noggin (protein binding on small-molecule microarray); test: Noggin binders on small-molecule microarray, primary screen, biochemical, 635/667 nm fluorescence (AID 1095); conditions: 635 nm fluorescence, higher = more signal;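 further: score merges 667 nm feature fluorescence with signal to noise over triplicate slides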
# [9] = molecular target: Neurogenic locus notch homolog protein 3 (Homo sapiens) (UniProt Q9UM47); test: NOTCH3 binders on small-molecule microarray, primary screen, biochemical, 635/667 nm fluorescence (AID 1096); conditions: NOTCH3 binding, 635 nm fluorescence, higher = more signal
# [10] = small-molecule microarray binders of probe aEGFR, primary screen, biochemical, biotinylated probe, 635/667 nm fluorescence (AID 1097); conditions: higher = more signal;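 further: probe is a biotinylated anti-EGFR antibody binding compounds printed on slides; score combines fluorescence near 667 nm and signal to noise of each spot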
# [11] = test system: Plasmodium falciparum Sir2 (PF13_0152, Sir2A); test: pfSir2 binders on small-molecule microarrays, primary screen, biochemical, small-molecule microarray, 635 nm fluorescence (AID 1098); conditions: small-molecule microarray binding, fluorescence 635 nm; higher = more signal;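 further: score merges spot fluorescence intensity with its signal-to-noise ratio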
# [12] = small-molecule microarray binders of probe aDKK1, primary screen, biochemical, biotinylated probe, 635/667 nm fluorescence (AID 1099); conditions: higher = more signal;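 further: score merges 667nm spot fluorescence with signal to noise across triplicate slides; reference of the scale not given here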
# [13] = small-molecule microarray binders of probe aCHRDL2, primary screen, biochemical, biotinylated probe, 635/667 nm fluorescence (AID 1100); conditions: higher = more signal
# [14] = splicing luciferase reporter signal modulators, primary screen, spliceosome inhibition project, cell-based, HEK293, splice +/- reporter (AID 1101); conditions: luminescence, 24 h, higher = more signal, called active from +8 up or from −8 down;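 further: HEK293 cells carrying a splicing-competent luciferase reporter gene; test concentration not given here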
# [15] = molecular target: Fibroblast growth factor 10 (Homo sapiens) (UniProt O15520); test: FGF10 binders on small-molecule microarrays, primary screen, biochemical, small-molecule microarray, 635 nm fluorescence (AID 1102); conditions: FGF10 binding, fluorescence 635 nm, higher = more signal
# [16] = test system: glycogen synthase kinase-3 (GSK3A per assay name; protocol says GSK3B); test: GSK3 binders on small-molecule microarrays, primary screen, biochemical, small-molecule microarray, 635 nm fluorescence, GSK3A (AID 1103); conditions: small-molecule microarray binding, fluorescence 635 nm; higher = more signal; further: the record names both GSK3A and GSK3B
# [17] = molecular target: Epidermal growth factor receptor (Homo sapiens) (UniProt P00533); test: EGFR binders on small-molecule microarrays, primary screen, biochemical, small-molecule microarray, 635 nm fluorescence (AID 1104); conditions: EGFR binding, higher = more signal;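 further: score merges 667 nm emission intensity with spot signal to noise over triplicate slides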
# [18] = molecular target: Follistatin-related protein 3 (Homo sapiens) (UniProt O95633); test: FSTL3 binders on small-molecule microarrays, primary screen, biochemical, small-molecule microarray, 635 nm fluorescence (AID 1105); conditions: FSTL3 binding, higher = more signal;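 further: score merges emission near 667 nm and signal to noise per printed spot across three slides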
# [19] = molecular target: Dickkopf-related protein 1 (Homo sapiens) (UniProt O94907); test: DKK1 binders on small-molecule microarrays, primary screen, biochemical, small-molecule microarray, 635 nm fluorescence scan (AID 1106); conditions: DKK1 binding, higher = more signal;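 further: score merges emission near 667 nm with signal to noise over three replicate slides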
# [20] = test system: Inhibin beta A chain (activin A); test: INHBA (activin A) binders on microarrays, primary screen, biochemical, small-molecule microarray, 635 nm fluorescence scan (AID 1107); conditions: small-molecule microarray binding, higher = more signal;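 further: mouse activin A protein probed at 4.33 µg/mL on printed slides; score merges bound-protein fluorescence near 667 nm with spot signal-to-noise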
# Sequence of Torsin-1A-interacting protein 2 (Homo sapiens) (Q8NFQ8 whole entry, looked up): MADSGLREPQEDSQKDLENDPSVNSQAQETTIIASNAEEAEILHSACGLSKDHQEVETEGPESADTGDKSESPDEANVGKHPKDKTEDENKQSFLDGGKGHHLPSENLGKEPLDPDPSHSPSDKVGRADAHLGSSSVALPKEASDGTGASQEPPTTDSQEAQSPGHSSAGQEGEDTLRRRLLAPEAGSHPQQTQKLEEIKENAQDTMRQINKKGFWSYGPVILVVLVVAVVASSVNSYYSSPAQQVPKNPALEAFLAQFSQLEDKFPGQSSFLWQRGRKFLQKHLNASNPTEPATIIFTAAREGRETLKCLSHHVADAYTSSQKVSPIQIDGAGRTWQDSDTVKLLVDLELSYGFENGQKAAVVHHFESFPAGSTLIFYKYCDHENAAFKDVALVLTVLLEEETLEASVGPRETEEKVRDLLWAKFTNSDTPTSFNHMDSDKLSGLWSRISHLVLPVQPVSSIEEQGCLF
# Sequence of Follistatin-related protein 3 (Homo sapiens) (O95633 whole entry, looked up): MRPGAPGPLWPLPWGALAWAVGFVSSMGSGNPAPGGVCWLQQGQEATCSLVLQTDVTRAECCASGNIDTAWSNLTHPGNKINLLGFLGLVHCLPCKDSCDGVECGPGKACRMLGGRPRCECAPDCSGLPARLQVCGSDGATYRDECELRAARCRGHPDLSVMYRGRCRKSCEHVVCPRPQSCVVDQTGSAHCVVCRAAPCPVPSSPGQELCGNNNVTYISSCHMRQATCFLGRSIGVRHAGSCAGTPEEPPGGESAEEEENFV
# Sequence of Neurogenic locus notch homolog protein 3 (Homo sapiens) (Q9UM47 whole entry, looked up): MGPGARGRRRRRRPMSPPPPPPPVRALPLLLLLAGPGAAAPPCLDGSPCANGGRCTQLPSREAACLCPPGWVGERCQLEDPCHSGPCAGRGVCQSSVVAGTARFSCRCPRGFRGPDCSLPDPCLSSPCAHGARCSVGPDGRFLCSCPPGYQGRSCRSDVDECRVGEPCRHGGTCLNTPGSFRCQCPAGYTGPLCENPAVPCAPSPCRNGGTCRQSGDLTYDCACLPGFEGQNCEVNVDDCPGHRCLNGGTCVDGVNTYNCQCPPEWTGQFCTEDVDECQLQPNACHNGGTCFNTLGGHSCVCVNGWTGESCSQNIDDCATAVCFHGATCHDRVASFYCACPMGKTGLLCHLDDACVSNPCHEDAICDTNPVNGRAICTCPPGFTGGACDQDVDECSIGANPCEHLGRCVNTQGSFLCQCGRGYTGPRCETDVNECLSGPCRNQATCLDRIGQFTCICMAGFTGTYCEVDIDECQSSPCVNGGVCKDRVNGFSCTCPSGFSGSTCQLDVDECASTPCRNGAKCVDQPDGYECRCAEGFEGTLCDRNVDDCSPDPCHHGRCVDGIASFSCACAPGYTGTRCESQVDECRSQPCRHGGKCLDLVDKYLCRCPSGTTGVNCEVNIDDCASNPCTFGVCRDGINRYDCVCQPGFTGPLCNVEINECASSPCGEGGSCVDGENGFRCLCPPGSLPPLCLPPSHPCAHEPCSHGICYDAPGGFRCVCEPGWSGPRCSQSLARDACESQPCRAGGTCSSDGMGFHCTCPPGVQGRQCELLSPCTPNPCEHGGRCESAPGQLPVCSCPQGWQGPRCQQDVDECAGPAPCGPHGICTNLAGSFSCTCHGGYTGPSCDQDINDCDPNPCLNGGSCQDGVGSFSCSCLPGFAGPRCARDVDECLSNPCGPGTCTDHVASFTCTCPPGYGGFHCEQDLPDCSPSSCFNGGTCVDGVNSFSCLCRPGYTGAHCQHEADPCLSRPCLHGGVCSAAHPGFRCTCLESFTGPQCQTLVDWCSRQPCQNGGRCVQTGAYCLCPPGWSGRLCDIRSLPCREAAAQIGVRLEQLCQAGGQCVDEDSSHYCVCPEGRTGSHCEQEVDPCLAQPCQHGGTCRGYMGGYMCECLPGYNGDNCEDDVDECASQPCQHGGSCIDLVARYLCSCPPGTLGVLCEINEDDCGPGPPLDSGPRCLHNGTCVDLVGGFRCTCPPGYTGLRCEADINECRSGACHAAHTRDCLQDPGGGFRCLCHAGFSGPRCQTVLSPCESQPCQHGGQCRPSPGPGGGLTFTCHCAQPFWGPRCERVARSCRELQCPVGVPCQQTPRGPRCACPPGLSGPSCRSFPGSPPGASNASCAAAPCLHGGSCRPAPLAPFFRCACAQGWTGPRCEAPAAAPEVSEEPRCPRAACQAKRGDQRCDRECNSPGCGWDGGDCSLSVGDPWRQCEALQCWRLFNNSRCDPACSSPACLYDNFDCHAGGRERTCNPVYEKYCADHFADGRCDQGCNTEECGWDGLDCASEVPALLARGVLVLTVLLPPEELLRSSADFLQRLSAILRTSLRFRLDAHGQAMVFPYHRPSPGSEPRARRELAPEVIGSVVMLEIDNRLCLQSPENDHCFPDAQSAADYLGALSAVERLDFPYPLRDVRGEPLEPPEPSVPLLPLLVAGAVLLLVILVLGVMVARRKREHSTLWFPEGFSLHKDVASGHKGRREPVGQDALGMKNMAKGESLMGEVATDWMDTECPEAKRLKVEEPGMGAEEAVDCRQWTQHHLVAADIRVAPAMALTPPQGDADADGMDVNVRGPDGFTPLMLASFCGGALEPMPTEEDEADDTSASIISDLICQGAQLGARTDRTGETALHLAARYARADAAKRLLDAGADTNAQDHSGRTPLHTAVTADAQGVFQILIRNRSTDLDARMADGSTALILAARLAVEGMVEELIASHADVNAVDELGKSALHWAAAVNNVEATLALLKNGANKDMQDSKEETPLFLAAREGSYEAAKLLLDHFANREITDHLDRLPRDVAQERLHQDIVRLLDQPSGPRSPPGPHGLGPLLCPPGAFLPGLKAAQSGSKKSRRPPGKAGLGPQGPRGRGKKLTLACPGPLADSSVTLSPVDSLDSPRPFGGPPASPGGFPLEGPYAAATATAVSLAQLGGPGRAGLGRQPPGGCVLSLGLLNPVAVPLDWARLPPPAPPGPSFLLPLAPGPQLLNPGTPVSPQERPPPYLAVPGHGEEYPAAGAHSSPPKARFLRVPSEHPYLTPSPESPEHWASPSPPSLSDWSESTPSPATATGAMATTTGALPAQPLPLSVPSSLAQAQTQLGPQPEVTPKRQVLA
# Sequence of Fibroblast growth factor 10 (Homo sapiens) (O15520 whole entry, looked up): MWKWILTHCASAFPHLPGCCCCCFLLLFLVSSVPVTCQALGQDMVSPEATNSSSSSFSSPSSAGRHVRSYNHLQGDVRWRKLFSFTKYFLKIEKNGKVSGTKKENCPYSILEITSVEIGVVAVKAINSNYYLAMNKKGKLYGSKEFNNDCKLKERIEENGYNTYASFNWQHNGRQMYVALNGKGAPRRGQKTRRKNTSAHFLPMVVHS
# Sequence of Epidermal growth factor receptor (Homo sapiens) (P00533 whole entry, looked up): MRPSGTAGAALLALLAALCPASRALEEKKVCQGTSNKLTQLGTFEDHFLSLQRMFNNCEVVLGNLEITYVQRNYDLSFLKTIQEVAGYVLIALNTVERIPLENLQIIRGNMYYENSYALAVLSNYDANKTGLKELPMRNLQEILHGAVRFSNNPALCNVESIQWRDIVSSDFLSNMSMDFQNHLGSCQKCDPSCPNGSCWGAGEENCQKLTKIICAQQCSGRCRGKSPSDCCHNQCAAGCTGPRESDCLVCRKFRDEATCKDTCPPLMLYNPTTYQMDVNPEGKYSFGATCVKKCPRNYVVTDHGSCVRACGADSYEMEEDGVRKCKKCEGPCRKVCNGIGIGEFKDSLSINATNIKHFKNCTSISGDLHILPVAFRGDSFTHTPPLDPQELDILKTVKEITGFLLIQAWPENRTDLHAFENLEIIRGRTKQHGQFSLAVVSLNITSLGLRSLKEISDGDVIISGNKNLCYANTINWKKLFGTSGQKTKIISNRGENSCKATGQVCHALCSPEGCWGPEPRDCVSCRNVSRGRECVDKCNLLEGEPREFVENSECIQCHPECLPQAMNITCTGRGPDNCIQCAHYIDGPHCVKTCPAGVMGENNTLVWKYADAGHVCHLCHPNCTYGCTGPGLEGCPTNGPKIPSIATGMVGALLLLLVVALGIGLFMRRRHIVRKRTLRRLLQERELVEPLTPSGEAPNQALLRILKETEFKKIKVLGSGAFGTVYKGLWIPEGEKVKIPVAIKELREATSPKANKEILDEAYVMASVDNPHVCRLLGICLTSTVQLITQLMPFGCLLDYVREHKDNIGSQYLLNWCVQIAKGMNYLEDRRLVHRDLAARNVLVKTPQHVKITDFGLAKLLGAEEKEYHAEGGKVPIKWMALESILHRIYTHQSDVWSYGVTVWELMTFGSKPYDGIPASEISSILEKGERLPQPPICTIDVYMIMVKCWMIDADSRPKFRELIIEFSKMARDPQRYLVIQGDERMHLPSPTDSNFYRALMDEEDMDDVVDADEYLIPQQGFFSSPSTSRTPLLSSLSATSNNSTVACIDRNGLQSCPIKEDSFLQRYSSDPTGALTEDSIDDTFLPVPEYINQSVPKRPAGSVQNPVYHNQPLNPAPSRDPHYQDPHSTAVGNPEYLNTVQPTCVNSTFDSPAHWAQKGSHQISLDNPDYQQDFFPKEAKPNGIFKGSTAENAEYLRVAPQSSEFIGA
# Sequence of Dickkopf-related protein 1 (Homo sapiens) (O94907 whole entry, looked up): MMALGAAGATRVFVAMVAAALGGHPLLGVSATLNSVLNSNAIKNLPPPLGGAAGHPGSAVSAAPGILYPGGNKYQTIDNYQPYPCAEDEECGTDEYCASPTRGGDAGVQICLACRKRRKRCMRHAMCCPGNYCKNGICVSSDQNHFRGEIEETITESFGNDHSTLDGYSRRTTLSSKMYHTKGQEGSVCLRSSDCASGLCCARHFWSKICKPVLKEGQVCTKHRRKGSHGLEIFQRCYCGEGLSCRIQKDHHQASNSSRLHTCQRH
smiles,measurement,setting,value
CCc1cccc(NC(=O)O[C@H]2[C@H](OC(=O)Nc3ccc4c(c3)OCO4)[C@H](OC(=O)Nc3ccc4c(c3)OCO4)[C@@H](OC)O[C@@H]2CO)c1,composite z-score,[1],1.55
same,z-score,[2],1.5 (inactive)
same,z-score,[3],1.09 (inactive)
same,z-score,[4],7.36 (inactive)
same,composite z-score,[5],3.05
same,z-score,[6],0.641 (inactive)
same,composite z-score,[7],0.0386
same,composite z-score,[8],0.795
same,composite z-score,[9],1.08
same,composite z-score,[10],-0.13
same,composite z-score,[11],1.44
same,composite z-score,[12],-0.154
same,composite z-score,[13],0.226
same,z-score,[14],-1.34 (inactive)
same,composite z-score,[15],0.699
same,composite z-score,[16],1.32
same,composite z-score,[17],-0.438
same,composite z-score,[18],0.791
same,composite z-score,[19],0.129
same,composite z-score,[20],0.627
COC(=O)C1=CC(CCCO)=CC(c2ccc(CN3CCCC3)cc2)N(Cc2sc3ccccc3c2Cl)C=C1C(=O)OC (stereo not given),composite z-score,[1],1.54
same,z-score,[2],-3.34 (inactive)
same,z-score,[3],-7.33 (inactive)
same,z-score,[4],-1.39 (inactive)
same,composite z-score,[5],3.3
same,z-score,[6],-0.542 (inactive)
same,composite z-score,[7],0.91
same,composite z-score,[8],0.766
same,composite z-score,[9],1.04
same,composite z-score,[10],0.681
same,composite z-score,[11],1.81
same,composite z-score,[12],0.81
same,composite z-score,[13],1.05
same,z-score,[14],-0.855 (inactive)
same,composite z-score,[15],1.37
same,composite z-score,[16],1.32
same,composite z-score,[17],0.526
same,composite z-score,[18],0.708
same,composite z-score,[19],0.227
same,composite z-score,[20],0.375
C=CCC(OC(C)=O)[C@@H]1[C@@H](N(Cc2ccc(-c3ccccc3)cc2)C(=O)c2cccc3ccccc23)c2cc(OCCCO)ccc2N1C(=O)c1ccc2ccccc2c1 (stereo not given in full),composite z-score,[1],0.189
same,z-score,[2],-0.521 (inactive)
same,z-score,[3],-0.328 (inactive)
same,z-score,[4],-0.569 (inactive)
same,composite z-score,[5],0.813
same,z-score,[6],-0.584 (inactive)
same,composite z-score,[7],0.0802
same,composite z-score,[8],-0.106
same,composite z-score,[9],-0.0403
same,composite z-score,[10],-0.136
same,composite z-score,[11],-0.859
same,composite z-score,[12],1.11
same,composite z-score,[13],-0.0972
same,z-score,[14],-0.686 (inactive)
same,composite z-score,[15],0.256
same,composite z-score,[16],0.201
same,composite z-score,[17],-0.0576
same,composite z-score,[18],0.5
same,composite z-score,[19],-0.19
same,composite z-score,[20],1.08
CCCCC(=C=CC[C@H](O)c1ccc(OCCO)cc1)C[C@H](O)c1ccccn1,composite z-score,[1],1.54
same,z-score,[2],0.415 (inactive)
same,z-score,[3],-1.18 (inactive)
same,z-score,[4],-0.539 (inactive)
same,composite z-score,[5],1.72
same,z-score,[6],0.493 (inactive)
same,composite z-score,[7],-0.0094
same,composite z-score,[8],0.266
same,composite z-score,[9],0.419
same,composite z-score,[10],0.165
same,composite z-score,[11],0.856
same,composite z-score,[12],-0.0313
same,composite z-score,[13],-0.112
same,z-score,[14],0.107 (inactive)
same,composite z-score,[15],1.35
same,composite z-score,[16],0.583
same,composite z-score,[17],-0.229
same,composite z-score,[18],0.416
same,composite z-score,[19],0.215
same,composite z-score,[20],0.669
CC(C)c1ccc(NN2C(C(O)C(C)C)C=CC3C(=O)N(c4ccccc4)C(=O)C32)cc1 (stereo not given),composite z-score,[1],1.56
same,z-score,[2],1.39 (inactive)
same,z-score,[3],0.313 (inactive)
same,z-score,[4],1.39 (inactive)
same,composite z-score,[5],3.53
same,z-score,[6],-0.613 (inactive)
same,composite z-score,[7],0.633
same,composite z-score,[8],0.284
same,composite z-score,[9],1.04
same,composite z-score,[10],0.516
same,composite z-score,[11],1.06
same,composite z-score,[12],1.26
same,composite z-score,[13],1.14
same,z-score,[14],0.437 (inactive)
same,composite z-score,[15],0.651
same,composite z-score,[16],1.31
same,composite z-score,[17],0.389
same,composite z-score,[18],0.926
same,composite z-score,[19],-0.103
same,composite z-score,[20],0.496
COc1ccc(NN2C(C(O)c3ccc(OC)cc3)C=CC3C(=O)N(C4CCCCC4)C(=O)C32)cc1 (stereo not given),composite z-score,[1],1.43
same,z-score,[2],-0.0924 (inactive)
same,z-score,[3],1.01 (inactive)
same,z-score,[4],0.365 (inactive)
same,composite z-score,[5],2.12
same,z-score,[6],0.0447 (inactive)
same,composite z-score,[7],0.103
same,composite z-score,[8],0.157
same,composite z-score,[9],1.08
same,composite z-score,[10],0.21
same,composite z-score,[11],0.797
same,composite z-score,[12],0.702
same,composite z-score,[13],0.501
same,z-score,[14],-0.316 (inactive)
same,composite z-score,[15],0.608
same,composite z-score,[16],1.14
same,composite z-score,[17],0.556
same,composite z-score,[18],1.04
same,composite z-score,[19],-0.101
same,composite z-score,[20],1.2
